Sm TGR block – qHTS Assay for the Inhibitors of Schistosoma Mansoni Peroxiredoxins; Schistosoma mansoni thioredoxin glutathione reductase (TGR), Q962Y6; purified TGR, DTNB reduction, TNB absorbance 405 nm; Potency, µM (titrated, usually from 114 µM), inactives show at the highest dose activity change, negative = inhibition, usual class: inhibitors; 3% of 360,000 active; also: potency is read from the fitted curve at half-maximal effect; % is scaled to controls: 0 for no effect and ±100 for the full control effect; nearly all actives have a fitted effect of over 60% in size
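TGR 20 nM + NADPH 100 uM (dispensed conc.), cpd preinc 15 min RT; start with NADPH (500 uM addition) then DTNB (15 mM addition). Kinetic TNB absorbance, 405 nm filter. Four-parameter Hill fit across titration.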
FBPA Giardia inh – qHTS Assay for Inhibitors of Fructose-1,6-bisphosphate Aldolase from Giardia Lamblia; 0.71% of 290,000 active; purified Giardia FBPA; AID 2451, 2010; Potency, µM (highest dose often 59.6 µM), inactives show top-dose activity, negative = inhibition, usual class: inhibitors; A8B2U2; also: potency is read from the fitted curve at half-maximal effect; % is scaled to controls: 0 for no effect and ±100 for the full control effect; nearly all actives have a fitted effect of over 55% in size
Target sequence (A8B2U2 whole entry, looked up): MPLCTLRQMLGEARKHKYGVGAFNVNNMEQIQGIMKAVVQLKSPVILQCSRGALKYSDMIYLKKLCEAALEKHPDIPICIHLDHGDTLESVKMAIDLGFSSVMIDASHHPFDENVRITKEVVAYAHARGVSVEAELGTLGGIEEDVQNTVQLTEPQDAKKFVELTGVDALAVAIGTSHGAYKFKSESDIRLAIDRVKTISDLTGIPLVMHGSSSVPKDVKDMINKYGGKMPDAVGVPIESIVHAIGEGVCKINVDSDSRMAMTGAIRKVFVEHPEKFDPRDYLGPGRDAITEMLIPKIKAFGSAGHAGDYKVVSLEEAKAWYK
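Giardia FBPA (40 nM reagent) was preincubated 10 min at RT with compound (up to 57.5 uM final), then substrate plus GAPDH/TPI/NAD/arsenate coupling system with diaphorase/resazurin was added; resorufin fluorescence (525/598 nm) was read after 20 min.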
TbPYK inhibitor – qHTS of Trypanosoma Brucei Inhibitors | pyruvate kinase (Trypanosoma brucei), Q57TT1 | TbPYK enzyme, Kinase-Glo Plus ATP luminescence, 45 min | 0.12% of 410,000 active | Potency, µM (top dose mostly 76.8 µM), without a hit: at the highest dose activity, negative = inhibition, hits mostly inhibitors; also: potency is read from the fitted curve at half-maximal effect; % is scaled to controls: 0 for no effect and ±100 for the full control effect; nearly all actives have a fitted effect of over 50% in size
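Assay buffer: 50 mM TEA pH 7.2, 100 mM KCl, 10 mM MgCl2, 0.05% BSA, 0.01% Tween-20. Pyruvate kinase from T. brucei plus substrate met compound, then ADP (130 uM final). Luminescence was read post 45 min RT.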
CHX counter – Cycloheximide Counterscreen for Small Molecule Inhibitors of Shiga Toxin | cell reporter, cycloheximide protein synthesis inhibition counterscreen | max response, % | 12% of 300,000 active; in the data active = max response mostly above about 13%, no sharp cut-off; inactive = mostly below about 14%; also: read at 38.3 µM for the half of the compounds with a filed dose; 0% is about no effect
LmPK inh – qHTS Assay for Inhibitors of Leishmania Mexicana Pyruvate Kinase (LmPK) | Q27686 | purified LmPK, Kinase-Glo ATP luminescence, 1 h | Potency, µM (top dose mostly 57.5 µM), for inactives: top-dose activity change, negative = inhibition, usual class: inhibitors | 0.37% of 290,000 active; also: potency is read from the fitted curve at half-maximal effect; % is scaled to controls: 0 for no effect and ±100 for the full control effect
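ATP generated from ADP (0.1 mM) and PEP (0.5 mM) by 0.1 nM LmPK over 1 h at room temperature (pH 7.2 imidazole buffer) was detected by coupled luciferase luminescence. Values were normalized to uninhibited and no-enzyme wells.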
Shiga inhibitor – A qHTS for Small Molecule Inhibitors of Shiga Toxin; Vero cells, Shiga toxin protein synthesis inhibition reporter; inhibition, % at 38.7 µM; 9.2% of 290,000 active; AID 2315, 2010; in the data active = inhibition mostly above about 28%, no sharp cut-off; inactive = mostly below about 43%; also: 0% is about no effect
* hit, by the source's call; [ ] = dose if it differs, or a comment. The full list was thinned out, with hits kept by preference. Unless noted, calls follow the shape of the dose curve; as a rule, active = well fitted curve in the direction sought with a large enough effect; inconclusive = small, poorly fitted or top-dose-only effect, or another doubt; inactive = no such curve, though single readings can be large; an effect the other way counts as inactive or inconclusive.

For Cc1ccc(N2C(=O)CSC23C(=O)N(CC(=O)Nc2ccccc2F)c2ccccc23)cc1C (stereo not drawn) the results were Sm TGR block 2% and TbPYK inhibitor 1%.
CCOc1ccc(Cl)cc1/C=N/NC(=O)c1ccccc1 was read as Sm TGR block 0%, FBPA Giardia inh 0%, TbPYK inhibitor 1%, CHX counter 29*, LmPK inh 6% and Shiga inhibitor 65*.
For Cc1ccccc1CS(=O)(=O)Cc1ccc(C(=O)NCc2ccco2)o1 the results were Sm TGR block 56µM*, FBPA Giardia inh 4%, TbPYK inhibitor 8%, CHX counter 14, LmPK inh 3% and Shiga inhibitor -13.
For COc1ccc(N2CCN(C(=O)c3cc4c(=O)n(Cc5ccco5)ccc4nc3C)CC2)cc1 the results were Sm TGR block -20% and TbPYK inhibitor -3%.
`CC(C)(C)c1ccc(-c2noc(C(=O)NN)n2)cc1` gave Sm TGR block -10%, FBPA Giardia inh -7%, TbPYK inhibitor 1%, CHX counter 2, LmPK inh 0% and Shiga inhibitor 20.
Screening CC(OC(=O)c1ccc2c(c1)OCCO2)C(=O)c1ccccc1 (stereo not drawn) returned Sm TGR block -3% and TbPYK inhibitor -1%.
`C=CCN=c1scc(-c2ccc3c(c2)NC(=O)CO3)n1/N=C(\C)c1ccccn1` gave Sm TGR block 35µM*, FBPA Giardia inh 4%, TbPYK inhibitor 3%, CHX counter 10, LmPK inh 3% and Shiga inhibitor -4.
C(=NN1CCCCCC1)c1ccccc1 was read as TbPYK inhibitor -19%.
CCOC(=O)c1ccc(-c2ccc(/C=N/NC(=O)CN(c3ccccc3Br)S(C)(=O)=O)o2)cc1 was read as Sm TGR block 6%, FBPA Giardia inh 0%, TbPYK inhibitor -23%, CHX counter 36*, LmPK inh 5% and Shiga inhibitor 56*.
O=[N+]([O-])c1cccnc1S(=O)(=O)c1ccccc1 was read as Sm TGR block 0.32µM*, FBPA Giardia inh 4%, TbPYK inhibitor -6%, CHX counter 14, LmPK inh -3% and Shiga inhibitor 6.
Cc1ccc(-c2nc3ncccn3c2Nc2ccc3c(c2)OCCO3)cc1 was read as Sm TGR block -15%, FBPA Giardia inh 8%, TbPYK inhibitor -5%, CHX counter 3, LmPK inh 12% and Shiga inhibitor -5.
`COC(=O)c1cccc(COC(=O)c2cccnc2SC)c1` gave Sm TGR block 5%, FBPA Giardia inh -1%, TbPYK inhibitor 2%, CHX counter 21*, LmPK inh 6% and Shiga inhibitor 38.
Screening COC(=O)c1ccc(NC(=O)c2ccc[n+]([O-])c2)cc1 returned Sm TGR block -10%, FBPA Giardia inh 4%, TbPYK inhibitor 4%, CHX counter -2, LmPK inh 3% and Shiga inhibitor 3.
`Cc1ccc(N2C(=O)C3C4C=CC(CNC(=S)N5CCN(c6cccc(C)c6)C(C)C5)(O4)C3C2=O)cc1` (stereo not drawn) gave Sm TGR block 3.2µM*, FBPA Giardia inh 2%, TbPYK inhibitor -15%, CHX counter -1, LmPK inh -2% and Shiga inhibitor 2.
For COc1ccccc1CN=Cc1[nH]c2ccc(Br)c(Cl)c2c1O the results were Sm TGR block 11µM*, FBPA Giardia inh inconclusive, TbPYK inhibitor -3%, CHX counter -4, LmPK inh 12% and Shiga inhibitor -3.
Nc1c(-c2ccccc2)sc2ccc3ccccc3[n+]12 was read as Sm TGR block 5%, TbPYK inhibitor -14%, CHX counter 12*, LmPK inh -10% and Shiga inhibitor 22.
COC(=O)CC1C(=O)NCCN1Cc1cn(-c2ccc(C)cc2)nc1-c1cccc(C)c1 (stereo not drawn) was read as Sm TGR block 0%, FBPA Giardia inh inconclusive, TbPYK inhibitor 1%, CHX counter 20*, LmPK inh 2% and Shiga inhibitor 46*.
CCC(=O)Nc1ccc(N2CCC(C)CC2)cc1 was read as Sm TGR block -2%, FBPA Giardia inh -5%, TbPYK inhibitor -9%, CHX counter 33*, LmPK inh -4% and Shiga inhibitor 15*.
COC(=O)c1ccc(NC(=O)c2cccnc2)cc1 was read as Sm TGR block 86%, FBPA Giardia inh 10%, TbPYK inhibitor 5%, CHX counter -2 and LmPK inh 4%.
`CC(Oc1ccc(Cl)cc1Cl)c1ccnc(N)n1` (stereo not drawn) gave FBPA Giardia inh -6%, TbPYK inhibitor 2%, CHX counter 1, LmPK inh -1% and Shiga inhibitor -11.
Screening COc1ccc(S(=O)(=O)c2c(N)n(Cc3ccco3)c3nc4ccccc4nc23)cc1 returned Sm TGR block inconclusive, FBPA Giardia inh -13%, TbPYK inhibitor -21%, CHX counter 1, LmPK inh 4% and Shiga inhibitor 8.
Screening COc1cc(C(=O)Nc2ccc3[nH]c(=O)sc3c2)cc(OC)c1OC returned Sm TGR block -1% and TbPYK inhibitor -4%.
For CCOc1ccccc1N1Cc2cc(C)c(C)cc2C1 the results were Sm TGR block inconclusive, FBPA Giardia inh -7%, TbPYK inhibitor -3%, CHX counter 12, LmPK inh -6% and Shiga inhibitor 22.
For COc1ccc(C2C(O)C(c3c[nH]c4ccccc34)=NN2C(=O)CCl)cc1 (stereo not drawn) the results were Sm TGR block 8.9µM*, FBPA Giardia inh -11%, TbPYK inhibitor -7%, CHX counter 8, LmPK inh 2% and Shiga inhibitor -6.
Screening CC(C)C[C@@H](NC(=O)[C@@H](O)[C@H](N)Cc1ccccc1)C(=O)O returned FBPA Giardia inh -2%, CHX counter 40* and Shiga inhibitor 34*.
Screening CCN1CCN(C(c2ccccc2Cl)c2c(O)cc(C)n(CCOC)c2=O)CC1 (stereo not drawn) returned Sm TGR block 3.5µM* and TbPYK inhibitor 9%.
CC(=O)c1ccc(NC(=S)N2CCCC(CO)C2)cc1 (stereo not drawn) was read as Sm TGR block -2%, FBPA Giardia inh -6%, TbPYK inhibitor 1%, CHX counter 38*, LmPK inh -4% and Shiga inhibitor 51*.
`NCCc1nnc(SCc2ccc(Cl)cc2)o1` gave Sm TGR block 7% and TbPYK inhibitor 3%.
Screening O=C(CSc1ccc(-c2ccncc2)nn1)N1CCCCC1 returned Sm TGR block -1%, FBPA Giardia inh 1%, TbPYK inhibitor 3%, CHX counter 9, LmPK inh 1% and Shiga inhibitor -4.
